For 13 molecules, Potency and outcome results are on record in PubChem BioAssay (Tox21).

A short description of assay [1]: qHTS assay to identify aromatase inhibitors - cell viability counter screen (AID 743084).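 Note: cells stimulated with testosterone during compound exposure; nearly all actives have a fitted effect of over 55% in size.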 Note: potency is the fitted concentration of half-maximal effect.
Assay [2] can be described thus: qHTS assay to identify small molecule that activate the aryl hydrocarbon receptor (AhR) signaling pathway - cell viability counter screen (AID 743086). Note: nearly all actives have a fitted effect of over 45% in size. Note: potency is the fitted concentration of half-maximal effect. A digest of the protocol: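 HepG2-AhR-luc (HG2L7.5c1) cells, 4000/well, were preincubated 5 h at 37C, exposed to compound in qHTS format for 24 hr at 37C, then given CellTiter-Fluor for 30 min; viability was read as fluorescence in the reporter wells.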
For orientation: qHTS replaces the single test concentration by a dilution series.

Assay [3] in a line: qHTS assay to identify small molecule antagonists of the peroxisome proliferator-activated receptor gamma (PPARg) signaling pathway - cell viability counter screen (AID 743194). Note: nearly all actives have a fitted effect of over 55% in size. Note: potency is the fitted concentration of half-maximal effect. As to conditions: Potency: co-treated with 50 nM rosiglitazone. Put shortly:
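PPARg-UAS-bla HEK293H cells were plated, rested 5 h at 37 C, then treated with compounds plus rosiglitazone (50 nM final) for 17 h at 37 C; viability was then read by CellTiter-Glo luminescence after 30 min at room temperature.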

Assay [4] in a line: qHTS assay to identify small molecule antagonists of the peroxisome proliferator-activated receptor delta (PPARd) signaling pathway - cell viability counter screen (AID 743213). Note: nearly all actives have a fitted effect of over 50% in size. Note: potency is the fitted concentration of half-maximal effect. Put shortly:
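Luminescence from CellTiter-Glo, added after the bla read and incubated 30 min at room temperature, gives viability of HEK293H PPARd-bla cells exposed to compounds for 17 h at 37 C with 300 nM L165041.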

Assay [5] in a line: qHTS assay to identify small molecule agonists of the farnesoid-X-receptor (FXR) signaling pathway - cell viability counter screen (AID 743218). Note: nearly all actives have a fitted effect of over 45% in size. Note: potency is the fitted concentration of half-maximal effect. Put shortly: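 Viability of FXR-bla HEK 293T cells is measured by ATP-based CellTiter-Glo luminescence following 16 h compound treatment at 37 C and a prior 2 h room-temperature beta-lactamase substrate step.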
Assay [6] addresses Vitamin D3 receptor (Homo sapiens) (UniProt P11473). The assay can be described thus: qHTS assay to identify small molecule agonists of the vitamin D receptor (VDR) signaling pathway (AID 743222; calls by dose curve). A digest of the protocol:
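Fluorescence from cleaved LiveBLAzer B/G FRET substrate served as readout. VDR-bla cells had been treated 16 h at 37C with test compounds in DMSO, following a 4 h settling period, and substrate was loaded for 2 h at RT.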

Assay [7] concerns the target Peroxisome proliferator-activated receptor gamma (Homo sapiens) (UniProt P37231). The assay can be described thus: qHTS assay to identify small molecule antagonists of the peroxisome proliferator-activated receptor gamma (PPARg) signaling pathway (AID 743191; calls by dose curve; note: nearly all actives have a fitted effect of over 30% in size; note: potency is the fitted concentration of half-maximal effect). Put shortly:
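GeneBLAzer PPARg UAS-bla HEK293H cells carrying a UAS-driven beta-lactamase reporter were plated at 3000 cells/well, preincubated 5 h at 37C, then given compound for 17 h at 37C; LiveBLAzer B/G FRET substrate was read after 1 h at room temperature.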

Assay [8] can be described thus: qHTS assay for small molecule activators of the heat shock response signaling pathway - cell viability counter screen (AID 743209). Note: nearly all actives have a fitted effect of over 50% in size. A digest of the protocol:
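Viability of HSE-bla HeLa cells is measured with CellTiter-Glo in the wells already used for the reporter read. Compound exposure lasts 5 h at 37 C, and luminescence is read after 30 min at room temperature.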

Assay [9] is described as follows: qHTS assay to identify small molecule agonists of the peroxisome proliferator-activated receptor delta (PPARd) signaling pathway - cell viability counter screen (AID 743211). Note: nearly all actives have a fitted effect of over 55% in size. Note: potency is the fitted concentration of half-maximal effect. A digest of the protocol: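 PPARd-bla HEK293H cells (3000/well) were pre-incubated 5 h at 37 C, then exposed to compound for 17 h at 37 C. After 2 h with LiveBLAzer substrate, CellTiter-Glo was added to the same wells; luminescence read after 30 min at room temperature.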

The target of assay [10] is Peroxisome proliferator-activated receptor delta (Homo sapiens) (UniProt Q03181). Briefly: qHTS assay to identify small molecule agonists of the peroxisome proliferator-activated receptor delta (PPARd) signaling pathway (AID 743212; calls by dose curve). A digest of the protocol: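 Beta-lactamase reporter read by fluorescence (LiveBLAzer B/G FRET, 2 h, room temperature). Test agents, in DMSO, incubated at 37 C with PPARd-bla HEK293H cells.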
Sequence of Peroxisome proliferator-activated receptor delta (Homo sapiens) (Q03181 whole entry, looked up): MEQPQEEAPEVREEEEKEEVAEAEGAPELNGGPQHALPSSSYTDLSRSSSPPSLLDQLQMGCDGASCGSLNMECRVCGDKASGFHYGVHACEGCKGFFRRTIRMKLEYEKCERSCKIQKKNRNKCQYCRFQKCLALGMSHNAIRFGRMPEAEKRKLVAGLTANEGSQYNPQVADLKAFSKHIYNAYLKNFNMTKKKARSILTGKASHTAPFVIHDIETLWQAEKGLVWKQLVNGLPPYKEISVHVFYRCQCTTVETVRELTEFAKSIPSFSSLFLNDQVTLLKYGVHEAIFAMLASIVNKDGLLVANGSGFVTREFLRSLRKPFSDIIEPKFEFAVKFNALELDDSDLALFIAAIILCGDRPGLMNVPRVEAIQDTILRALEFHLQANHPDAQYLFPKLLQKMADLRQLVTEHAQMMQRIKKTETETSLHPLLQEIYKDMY

Assay [11] has the same target. Briefly: qHTS assay to identify small molecule antagonists of the peroxisome proliferator-activated receptor delta (PPARd) signaling pathway (AID 743215; active = well fitted inhibition curve with a large enough effect in the signal ratio in the repeat runs, not every such curve was filed as active; the % refers to the signal ratio;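 note: cells stimulated with agonist L165041 at 300 nM final during compound exposure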; note: potency is the fitted concentration of half-maximal effect). Put shortly:
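Plated HEK293H PPARd-bla cells rested 5 h at 37 C and 5% CO2. Compound, then agonist L165041 at 300 nM final, was added; 17 h at 37 C followed. Substrate loading, 2 h room temperature, fluorescence measured.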

Assay [12] has as its target Bile acid receptor (Homo sapiens) (UniProt Q96RI1). The assay can be described thus: qHTS assay to identify small molecule antagonists of the farnesoid-X-receptor (FXR) signaling pathway (AID 743217; active = well fitted inhibition curve with a large enough effect in the signal ratio in the repeat runs, not every such curve was filed as active; the % refers to the signal ratio). A digest of the protocol: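 Screen of the Tox21 10K library in quantitative HTS format using FXR-UAS-bla HEK 293T reporter cells. Agonist chenodeoxycholic acid, 50 uM final, added with compounds; 16 h incubation at 37 °C; beta-lactamase FRET fluorescence measured.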

For assay [13] the target is unchanged. Briefly: qHTS assay to identify small molecule agonists of the farnesoid-X-receptor (FXR) signaling pathway (AID 743220; active = well fitted activation curve with a large enough effect in the signal ratio in the repeat runs, not every such curve was filed as active; the % refers to the signal ratio). A digest of the protocol: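 FXR-UAS-bla HEK 293T cells carrying a UAS-driven beta-lactamase reporter were plated for 5 h at 37C/5% CO2, then exposed to DMSO-dissolved Tox21 10K compounds for 16 h at 37C. A LiveBLAzer B/G FRET substrate was loaded for 2 h at room temperature before fluorescence reading.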

Assay [14] can be described thus: qHTS assay to identify small molecule antagonists of the farnesoid-X-receptor (FXR) signaling pathway - cell viability counter screen (AID 743221; active = well fitted cell-killing curve with a large enough effect in the repeat runs, not every such curve was filed as active; note: nearly all actives have a fitted effect of over 50% in size). Put shortly: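 GeneBLAzer FXR-UAS-bla HEK 293T cells, compound plus chenodeoxycholic acid (50 uM final), 16 h at 37 C. CellTiter-Glo added to the same wells after the beta-lactamase read; luminescence read after 30 min at room temperature as viability.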

Assay [15] deals with Peroxisome proliferator-activated receptor gamma (Homo sapiens) (UniProt P37231). The assay can be described thus: qHTS assay to identify small molecule agonists of the peroxisome proliferator-activated receptor gamma (PPARg) signaling pathway (AID 743094; active = well fitted activation curve with a large enough effect in the signal ratio in the repeat runs, not every such curve was filed as active; the % refers to the signal ratio). A digest of the protocol:
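Reporter activation was scored by fluorescence of cleaved LiveBLAzer B/G substrate (1 h, room temperature) in PPARg-bla HEK293H cells previously treated 17 h at 37C with DMSO-dissolved compounds.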

Assay [16] is described as follows: qHTS assay for small molecule agonists of the antioxidant response element (ARE) signaling pathway (AID 743202; active = well fitted activation curve with a large enough effect in the signal ratio in the repeat runs, not every such curve was filed as active; the % refers to the signal ratio). Put shortly:
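Following a 16 h, 37 C exposure of reporter HepG2 cells (ARE-driven beta-lactamase, 2,000 cells/well) to compounds, FRET substrate was applied for 2 h at room temperature and fluorescence intensity recorded.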

The nature of assay [17]: qHTS assay for small molecule agonists of the antioxidant response element (ARE) signaling pathway - cell viability counter screen (AID 743203; calls by dose curve; note: nearly all actives have a fitted effect of over 55% in size; note: potency is the fitted concentration of half-maximal effect). A digest of the protocol:
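Viability counter screen: stably transfected ARE-bla HepG2 line, 16 hrs compound exposure at 37C/5% CO2, ATP-based CellTiter-Glo luminescence measured in the reporter wells.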

Assay [18] is described as follows: qHTS assay for small molecule activators of the heat shock response signaling pathway (AID 743210; active = well fitted activation curve with a large enough effect in the signal ratio in the repeat runs, with a control signal flat, not every such curve was filed as active; the % refers to the signal ratio; note: series mostly up to about 63 µM). Put shortly:
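Heat shock element–beta-lactamase HeLa reporter cells; qHTS with compounds for 5 h at 37 C; detection by FRET substrate fluorescence after 2.5 h at RT.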

Assay [19] deals with Vitamin D3 receptor (Homo sapiens) (UniProt P11473). Briefly: qHTS assay to identify small molecule antagonists of the vitamin D receptor (VDR) signaling pathway (AID 743223; active = well fitted inhibition curve with a large enough effect in the signal ratio in the repeat runs, not every such curve was filed as active; the % refers to the signal ratio). A digest of the protocol: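 VDR-bla cells were treated with compound plus 3 nM final 1alpha,25-dihydroxyvitamin D3 for 16 h at 37C. Beta-lactamase reporter read by B/G FRET substrate fluorescence after 2 h at room temperature. qHTS format.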
Sequence of Vitamin D3 receptor (Homo sapiens) (P11473 whole entry, looked up): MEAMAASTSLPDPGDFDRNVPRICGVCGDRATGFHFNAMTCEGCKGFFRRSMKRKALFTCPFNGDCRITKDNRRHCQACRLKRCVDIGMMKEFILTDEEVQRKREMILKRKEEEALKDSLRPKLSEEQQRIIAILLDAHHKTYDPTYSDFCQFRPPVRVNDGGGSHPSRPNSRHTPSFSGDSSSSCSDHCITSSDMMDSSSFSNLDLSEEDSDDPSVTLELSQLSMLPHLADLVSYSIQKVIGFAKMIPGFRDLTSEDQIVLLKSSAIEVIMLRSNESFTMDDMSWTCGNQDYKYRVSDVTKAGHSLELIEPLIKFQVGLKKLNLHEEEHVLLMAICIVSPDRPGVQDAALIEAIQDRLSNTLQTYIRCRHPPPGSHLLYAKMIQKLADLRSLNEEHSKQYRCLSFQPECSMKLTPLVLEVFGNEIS

Inconclusive results are not listed. Activity calls are given as the source filed them. Unless noted, calls come from the whole dose curve; as a rule, active = well fitted curve in the direction sought with a large enough effect in the repeat runs; inconclusive = weak or mixed curves; inactive = no such curve, though single readings can be large; an effect the other way counts as inactive or inconclusive.

Sequence of Peroxisome proliferator-activated receptor gamma (Homo sapiens) (P37231 whole entry, looked up): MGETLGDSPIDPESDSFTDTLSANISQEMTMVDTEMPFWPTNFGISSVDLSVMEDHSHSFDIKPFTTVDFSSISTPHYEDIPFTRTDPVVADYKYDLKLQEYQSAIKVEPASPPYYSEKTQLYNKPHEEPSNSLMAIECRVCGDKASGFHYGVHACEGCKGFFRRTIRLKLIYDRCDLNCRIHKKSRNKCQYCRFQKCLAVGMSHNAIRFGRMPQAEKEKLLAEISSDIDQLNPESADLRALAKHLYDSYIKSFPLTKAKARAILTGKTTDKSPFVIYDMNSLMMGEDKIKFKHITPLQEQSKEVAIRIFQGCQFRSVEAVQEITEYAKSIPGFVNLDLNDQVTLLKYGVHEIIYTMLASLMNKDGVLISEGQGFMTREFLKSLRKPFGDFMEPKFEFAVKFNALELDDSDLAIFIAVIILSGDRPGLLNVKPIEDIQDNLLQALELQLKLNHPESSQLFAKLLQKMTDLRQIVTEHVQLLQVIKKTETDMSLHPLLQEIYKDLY
Sequence of Bile acid receptor (Homo sapiens) (Q96RI1 whole entry, looked up): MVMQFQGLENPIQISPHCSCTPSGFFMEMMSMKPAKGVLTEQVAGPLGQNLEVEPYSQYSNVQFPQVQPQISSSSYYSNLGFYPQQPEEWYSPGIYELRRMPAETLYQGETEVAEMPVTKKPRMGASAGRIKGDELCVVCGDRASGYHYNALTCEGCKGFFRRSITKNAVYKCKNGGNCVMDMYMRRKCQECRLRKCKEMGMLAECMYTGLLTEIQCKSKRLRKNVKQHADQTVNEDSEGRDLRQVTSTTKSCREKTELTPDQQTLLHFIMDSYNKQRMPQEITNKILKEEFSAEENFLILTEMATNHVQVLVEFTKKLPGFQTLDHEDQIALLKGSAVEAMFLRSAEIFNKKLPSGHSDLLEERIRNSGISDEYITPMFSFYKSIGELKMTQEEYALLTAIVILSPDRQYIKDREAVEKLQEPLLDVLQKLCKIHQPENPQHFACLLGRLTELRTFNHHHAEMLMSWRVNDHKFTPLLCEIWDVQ

For `CC(C)(C)c1cc([N+](=O)[O-])cc([N+](=O)[O-])c1O`, the Potency in assay [1] was 17.2 µM (active); in assay [2], 27.2 µM (active); in assay [3], 0.435 µM (active). The Potency entry in [4] and in assay [5] was “inactive” each time. The outcome in assay [6] was inactive.

For `COP(=S)(OC)Oc1cc(Cl)c(I)cc1Cl`, the Potency result in assay [1], in assay [2], in assay [3], in assay [8], in assay [9] and in assay [4] was “inactive” in each case. Further, the Potency result in [11], in [12] and in assay [14] was “inactive” in each case. Further, the Potency in [7] was 27.5 µM (active). The molecule was called inactive in assay [10], in assay [13] and in assay [6].

Regarding `CC(=O)C(C)(C)C`, the Potency entry in assay [1], in assay [15], in assay [7], in [3], in assay [16] and in assay [17] was “inactive” in each case. The Potency result in assay [9], in assay [4] and in [14] was “inactive” in each case. For the same molecule, in assay [18], the result was inactive.

Turning to `Nc1ccc([N+](=O)[O-])cc1[N+](=O)[O-]`, the Potency result in assay [1], in assay [2], in [15], in assay [3], in assay [17] and in [8] was “inactive” each time. Moreover, the Potency result in assay [9], in [4], in assay [11] and in assay [14] was “inactive” throughout. Further, the molecule was called inactive in [18], in assay [10] and in [6].

Take `COc1nn(CSP(=S)(OC)OC)c(=O)s1`: the Potency in assay [1] is 68.6 µM (active); in [7], 49 µM (active). Moreover, the Potency result in [2], in [17], in [9] and in assay [14] was “inactive” in each case. For the same molecule, the molecule was called inactive in assay [13].

Take `IC(I)=C(I)I`: the Potency is 15.4 µM (active) in assay [1]; 43.3 µM (active) in assay [2]; 9.77 µM (active) in assay [3]; 6.11 µM (active) in assay [17]; 9.77 µM (active) in assay [9]; 12.3 µM (active) in assay [4]. In addition, the Potency is 15.5 µM (active) in [11] and 12.3 µM (active) in [5].

Consider `O=C(NCc1cccnc1)Nc1ccc([N+](=O)[O-])cc1`, for which the Potency result in assay [1], in assay [15], in assay [3], in [16], in assay [17] and in assay [8] was “inactive” each time. For the same molecule, the Potency result in assay [9], in [4], in assay [5] and in [14] was “inactive” each time. Moreover, the outcome in [18] was inactive.

Turning to `Cc1ccc(N)cc1C`, the Potency entry in assay [1], in assay [15], in assay [3], in assay [16], in [17] and in assay [8] was “inactive” each time. The Potency result in assay [9], in [11], in [5] and in assay [14] was “inactive” each time. Moreover, the molecule was called inactive in assay [18], in assay [10], in [13], in [6] and in assay [19].

Turning to `CC(c1ccc(O)cc1)(c1ccc(O)cc1)c1ccc(O)cc1`, the Potency entry in assay [1], in assay [15], in assay [8], in assay [4] and in assay [14] was “inactive” each time. Further, the Potency was 21.9 µM (active) in assay [7] and 4.9 µM (active) in assay [11]. Besides, the molecule was called inactive in assay [6].

Regarding `Cn1sc(Cl)cc1=O`, the Potency entry in [1], in assay [15], in [7], in [17], in assay [8] and in assay [9] was “inactive” each time. In addition, the Potency result in assay [4], in [11], in assay [12], in [5] and in assay [14] was “inactive” each time. Further, the molecule was called inactive in [10], in [13] and in assay [6].

Regarding `CCOC(=O)CBr`, the Potency result in assay [1], in assay [15], in assay [7], in assay [3], in assay [17] and in assay [8] was “inactive” in each case. Besides, the Potency entry in assay [9], in assay [4], in [11], in [12] and in [14] was “inactive” throughout. Moreover, the molecule was classed as inactive in assay [18], in assay [10], in assay [13], in assay [6] and in assay [19].

Turning to `CC(C)N(CCC(C(N)=O)(c1ccccc1)c1ccccn1)C(C)C` (configuration not stated), the Potency result in [1], in [2], in assay [3], in assay [16], in assay [17] and in assay [8] was “inactive” throughout. In addition, the Potency result in assay [9], in [4], in assay [11], in [5] and in assay [14] was “inactive” throughout. The molecule was called inactive in assay [18], in assay [10], in assay [6] and in assay [19].

As for `COC(C)(C)CCC[C@H](C)C/C=C/C(C)=C/C(=O)OC(C)C`, the Potency entry in assay [1], in [2], in assay [15], in assay [4] and in assay [14] was “inactive” each time. Also, the Potency in assay [9] is 38.9 µM (active).
